For 55 compounds, INHIBITION results are on record in ChEMBL document CHEMBL4513216, “Probing the Open Global Health Chemical Diversity Library for Multistage-Active Starting Points for Next-Generation Antimalarials” (ACS Infect Dis, 2020).

In all, about 69,000 compounds went through this assay and about 8,600 (12%) showed an effect of 50% or more. Shown is part of a subset that was picked to be rich in strong results.

The experiment deals with Plasmodium berghei. In words: Screen against P. berghei liver stage (PbLuc), transformed with Luciferase, at 10uM. To be noted: tested at 10 uM. It counts as functional, HepG2.
For the compound `CC(=O)N1CCCC(C(=O)N2CCN(c3cnn(C)c(=O)c3)CC2)C1` (stereo not given), the INHIBITION is reported as 16.6%.

With `Cn1cc(CCC(=O)N2CCCN(c3ncccc3C#N)CC2)cn1`, the INHIBITION was 37.4%.

As to `Cc1cc(C)n(-c2ccc(CNCc3cccc(C#N)c3)cn2)n1`, the INHIBITION was -12.63%.

On to `O=S1(=O)NCC2(CCN(Cc3ccncc3)CC2)Oc2ncccc21`, for which the INHIBITION is 44.1%.

As to `Cc1ccn(-c2ccccc2NCc2scnc2C)n1`, the INHIBITION was found to be 58.3%.

Take `CCCc1nc(C)cc(N2CCC3(CCC(=O)N(C4CC4)C3)CC2)n1`: the INHIBITION stood at -23.5%.

For `Cn1cc([C@@H]2CN(S(C)(=O)=O)C[C@H]2N)c2ccncc21`, the INHIBITION is recorded as -10.795%.

As for `COc1ncccc1-c1cc(C(=O)NC2CC2)ccn1`, the INHIBITION is -68.7%.

Consider `Cc1ccnc(C(NC(=O)c2sc(C)nc2C)C2CC2)n1` (stereo not given), for which the INHIBITION was 63.5%.

As to `CCc1ccc2ncn(Cc3ncc[nH]3)c(=O)c2c1`, the INHIBITION was 15.2%.

On to `CN(Cc1nccn1C)C1CCN(CCc2ccccn2)CC1`, for which the INHIBITION was -3.2%.

On to `CCOCCN1CCN(CC(=O)N2CCCC2)CC1C` (stereo not given), for which the INHIBITION is 66.5%.

`CN(C)C(=O)c1cnc2n1CCN(Cc1ccsc1)C2`: the INHIBITION amounted to 3.11%.

As to `CC(NC1CCCC1)c1ccccc1-n1cccn1` (stereo not given), the INHIBITION stood at -8.66%.

As for `CC(C)CC(=O)N1CC(=O)c2sc(Nc3ccc(F)cc3)nc2C1`, the INHIBITION was determined as 51.5%.

As to `CCCOc1ccc(C2SCC(=O)Nc3c2c(=O)[nH]n3C(C)C)cc1` (stereo not given), the INHIBITION was found to be 15.1%.

For the compound `CCCN(CCC)S(=O)(=O)c1cc(NC(C)=O)ccc1C`, the INHIBITION came out at 71.2%.

Turning to `CCCn1nc(C(=O)NC2(c3ccc(Cl)cc3)CCCC2)ccc1=O`, the INHIBITION turned out to be -51.3%.

As to `N#Cc1ccc(CNc2ncc(C#N)cc2Cl)cc1`, the INHIBITION stood at 20.1%.

For `Clc1ccc2cccnc2c1CN1CCCCC1Cn1cncn1` (stereo not given), the INHIBITION is 45.65%.

Consider `N#Cc1ccc(C(=O)O)nc1C=Cc1cccc(F)c1`, for which the INHIBITION is listed as -23.2%.

As for `Cc1n[nH]c(C2CN(Cc3nnc(C4CCC4)o3)CCO2)n1` (stereo not given), the INHIBITION is recorded as 0.914%.

For `Cc1nc(CN(C)C2CCN(Cc3ccc(C(N)=O)cc3)C2)no1` (stereo not given), the INHIBITION was -27.8%.

For `Cc1ccc(N2CCC3(CN(CCO)CCC3(F)F)C2)nn1` (stereo not given), the INHIBITION is listed as 39.5%.

For the compound `Cc1cc(C(=O)N2CCN(CC(O)Cn3cccn3)CC2)c(C)o1` (stereo not given), the INHIBITION was found to be 29.6%.

As for `Cn1cc(-c2cnc(N3CCOCC3)nc2)cc1C(=O)N1CCCC1`, the INHIBITION is -50.9%.

Take `COCCN1CCN(c2cccc(C)n2)Cc2ccc(C)nc21`: the INHIBITION came out at 53.9%.

`CC(=O)c1cc(CN2C[C@@H]3CC[C@H]2CN(S(=O)(=O)N(C)C)C3)cs1`: the INHIBITION stood at 80.1%.

With `CC(C)n1cnc2c1C(C(=O)N1CCOCC1)N(CC1CC1)CC2` (stereo not given), the INHIBITION is on record as -49.1%.

In the case of `Cn1cc(-c2ncc3c(c2C(=O)O)CCN(CC2CC2)C3)cn1`, the INHIBITION worked out at 46.6%.

Turning to `CCc1ccccc1CN1CC[C@@]2(O)CCN(S(=O)(=O)N(C)C)C[C@H]2C1`, the INHIBITION worked out at 44.6%.

In the case of `Cc1nc(CN2CCO[C@@H]3CN(C(=O)NC(C)C)CC[C@@H]3C2)cs1`, the INHIBITION came to 36.4%.

For `O=C(NCc1ccc2c(c1)OCO2)[C@@H]1C=CCN1c1ncccn1`, the INHIBITION is -0.232%.

On to `CCS(=O)(=O)N1C[C@H]2CN(Cc3cccc(F)c3)C(=O)[C@H]2C1`, for which the INHIBITION was determined as 3.58%.

Turning to `CCc1noc(C(C)N2CCCN(Cc3noc(C4CC4)n3)CC2)n1` (stereo not given), the INHIBITION is 15.7%.

For the compound `Cc1noc(C)c1CN(C)CC(=O)N1CCc2sccc2C1`, the INHIBITION is listed as 14.4%.

On to `O=C(CSc1nc2n[nH]cc2c(=O)n1-c1ccccc1)N1CCOCC1`, for which the INHIBITION is recorded as 13.9%.

For the compound `Cc1ccc(N2CCN(C(=O)COc3ncccn3)CC2)nn1`, the INHIBITION is given as -38.7%.

Take `O=C(Nc1nncs1)C1CSCN1C(=O)C1CCCC1` (stereo not given): the INHIBITION was determined as 20.5%.

For `Cc1ccc(CCNC(=O)Cn2nc(C)n(Cc3ccccc3)c2=O)o1`, the INHIBITION was found to be 13.6%.

As for `CCc1cc(N(C)Cc2cc[nH]n2)n2nc(C)c(C)c2n1`, the INHIBITION came to 81.7%.

As for `Cc1cc(C(=O)N2CCn3nc(C(=O)NC4CC4)cc3C2)nc(C)n1`, the INHIBITION was 34.2%.

For `COc1ccc(CNC(=O)NCCc2csc(C)n2)cn1`, the INHIBITION is reported as 36.1%.

As for `CCc1c(C)sc2c1c(N)nc(=O)n2CCN(C)C`, the INHIBITION was -14.2%.

In the case of `COCCN1CCC2(C1)c1ccccc1S(=O)(=O)N2C` (stereo not given), the INHIBITION is reported as 40.5%.

`COCC(c1cccc(C(F)(F)F)c1)N(C)C(=O)c1ccoc1` (stereo not given): the INHIBITION is 40.49%.

On to `CCN(Cc1ncc(C(C)(C)C)o1)Cc1ccccc1C`, for which the INHIBITION is 53.3%.

For the compound `Cc1nc(Nc2nnc(C)s2)cc(C2CCCN2C(C)C)n1` (stereo not given), the INHIBITION worked out at -15.3%.

Regarding `NCCC(=O)N1CCC2(CC1)CN(C(=O)Cc1cccc(Cl)c1)CCO2`, the INHIBITION is -4.76%.

As for `CN1CCC(N(Cc2ccncc2)C(=O)COCC2CCCCO2)CC1` (stereo not given), the INHIBITION is on record as 17.2%.

Regarding `Cc1nc(CN2CCC(N(C)Cc3nnc(C4CC4)n3C)C2)oc1C` (stereo not given), the INHIBITION is given as 16.8%.

Turning to `CC(NC(=O)NCCn1ccnc1)c1nncn1C` (stereo not given), the INHIBITION was determined as 39.3%.

For `O=C(c1cnn2cccnc12)N1CCCC(n2ccnc2)C1` (stereo not given), the INHIBITION is recorded as 2.3%.

Take `CCc1nn(C)c(Cl)c1CN1CCN(c2ccc(C(N)=O)cn2)CC1`: the INHIBITION is on record as 40.7%.

Consider `COc1ccccc1OCCN1CCC(N2CCNC2=O)CC1`, for which the INHIBITION stood at 36.4%.
